VDR inhibitor: Inhibitors of the vitamin D receptor (VDR): qHTS | Vitamin D3 receptor (Homo sapiens), P11473 | VDR-SRC2-3 peptide fluorescence polarization, 2 h | Potency, µM, inactives show max response, negative = inhibition, hits mostly inhibitors | 400,000 compounds, 0.93% hits | AID 504847, 2011
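Measured by FP: displacement of SRC2-3 coactivator peptide from VDR by library compounds, following a two-hour ambient incubation.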
mIDH1 inhibitor: qHTS for Inhibitors of mutant isocitrate dehydrogenase 1 (IDH1): qHTS. Isocitrate dehydrogenase [NADP] cytoplasmic (Homo sapiens), O75874. IDH1-R132H enzyme, NADPH consumption, diaphorase/resazurin fluorescence. Potency, µM (highest dose often 76.6 µM), for the others: top-dose activity change, negative = inhibition, actives largely listed as inhibitors. 390,000 compounds, 0.093% hits; note: nearly all actives have a fitted effect of over 65% in size
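IDH1-R132H (0.5 ug/mL dispensed) in pH 7.5 Tris buffer was preincubated 30 min with compound, then given a substrate mix of 0.016 mM NADPH and 2 mM alpha-KG for 80 min at room temperature; remaining NADPH was read by diaphorase/resazurin fluorescence.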
TrxR1 substrate: qHTS Assay for Substrates of Mammalian Selenoprotein Thioredoxin Reductase 1 (TrxR1): qHTS | Thioredoxin reductase 1, cytoplasmic (Rattus norvegicus), O89049 | purified TrxR1 substrate turnover, NADPH consumption readout | Potency, µM (highest dose often 114 µM), for the others: at the top dose activity change, negative = substrate turnover | 390,000 compounds, 0.01% hits | AID 588456, 2011; note: nearly all actives have a fitted effect of over 50% in size
Target sequence (O89049 whole entry, looked up): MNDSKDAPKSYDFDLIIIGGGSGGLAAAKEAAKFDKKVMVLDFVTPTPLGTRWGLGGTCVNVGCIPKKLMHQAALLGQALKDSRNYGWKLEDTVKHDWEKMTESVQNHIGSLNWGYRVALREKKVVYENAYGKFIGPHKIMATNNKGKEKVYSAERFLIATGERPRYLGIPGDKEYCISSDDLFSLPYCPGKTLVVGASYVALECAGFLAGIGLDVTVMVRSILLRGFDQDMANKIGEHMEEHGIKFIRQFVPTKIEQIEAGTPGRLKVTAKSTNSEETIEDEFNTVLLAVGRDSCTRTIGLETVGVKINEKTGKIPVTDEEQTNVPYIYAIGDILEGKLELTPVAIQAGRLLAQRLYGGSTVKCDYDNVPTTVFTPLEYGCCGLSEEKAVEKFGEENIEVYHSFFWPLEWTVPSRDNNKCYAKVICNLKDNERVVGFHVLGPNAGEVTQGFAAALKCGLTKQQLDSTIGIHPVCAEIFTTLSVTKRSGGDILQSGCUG
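Rat TrxR1, dispensed at 90 nM, was prereduced with 400 uM NADPH (final) for 5 min at ~22 deg C, then incubated with compound 15 min before 400 uM selenite. A first-read NADPH fluorescence drop versus no-compound background flagged substrates.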
Sfp inh: qHTS Assay for Inhibitors of Bacillus subtilis Sfp phosphopantetheinyl transferase (PPTase) | 4'-phosphopantetheinyl transferase ffp (Bacillus subtilis), Q9F4F7 | Biochemical Sfp PPTase activity, qHTS | Potency, µM, without a hit: largest response in the series, negative = inhibition, hits mostly inhibitors | 310,000 compounds, 3.5% hits | AID 1490, 2009;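 note: the enzyme is Sfp with the accession as filed and its product quenches rhodamine fluorescence; 0% = enzyme reaction without inhibitor and -100% = no enzyme wells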
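With Hepes-Na pH 7.6 buffer containing 10 mM MgCl2, Sfp (15 nM) modified BHQ-2-YbbR (12.5 uM) using rhodamine-CoA (5 uM). Two reads 30 minutes apart at 525/598 nm yielded each well's rate.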
rTrxR1 inhibitor: qHTS Assay for Inhibitors of Mammalian Selenoprotein Thioredoxin Reductase 1 (TrxR1): qHTS. recombinant rTrxR1, NADPH fluorescence consumption, selenite substrate. Potency, µM (top dose mostly 114 µM), for the others: at the highest dose activity change, negative = inhibition, hits mostly inhibitors. 390,000 compounds, 1% hits. AID 588453, 2011; note: nearly all actives have a fitted effect of over 65% in size
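Rat TrxR1 (90 nM in the dispensed reagent) was pre-reduced with 400 uM NADPH for 5 min at room temperature, then incubated with compound for 15 min. After 400 uM selenite was added, NADPH fluorescence (Ex 340/Em 450 nm) was followed for 8 min.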
PLK1 PBD inh: qHTS for Inhibitors of PLK1-PDB (polo-like kinase 1 - polo-box domain): Primary Screen; Serine/threonine-protein kinase PLK1 (Homo sapiens), P53350; Plk1 PBD binding of FITC phosphopeptide, fluorescence polarization; Potency, µM, inactives show max response, negative = inhibition, actives largely listed as inhibitors; 360,000 compounds, 2.8% hits; note: series mostly up to about 57 µM; nearly all actives have a fitted effect of over 65% in size
* hit, by the source's call; ? = inconclusive; · = no result given; ! = a repeat was not active; [ ] = dose if it differs, or a comment. Most compounds without a hit are left out; they make up all but 5.2% or so of the library. Calls come from the whole dose curve; as a rule, active = well fitted curve in the direction sought with a large enough effect; inconclusive = small, poorly fitted or top-dose-only effect, or another doubt; inactive = no such curve, though single readings can be large; an effect the other way counts as inactive or inconclusive. Unless noted, % is set by controls: 0 for no effect and ±100 for the full control effect; potency is the fitted concentration of half-maximal effect.

SMILES	VDR inhibitor	mIDH1 inhibitor	TrxR1 substrate	Sfp inh	rTrxR1 inhibitor	PLK1 PBD inh
Cc1ccc(C(=O)NC(C#N)=C(Cl)Cl)cc1	0%	-9%	2%[57.1 µM]	-5%	3.2µM*	?
Cc1ccc(C2C(C#N)=C(N)SC(N)=C2C#N)c(C)c1	-30%	-1%	-4%	79µM*	2.8µM*	32%
CSCC[C@H](NC(=O)[C@H](Cc1ccc(OS(=O)(=O)O)cc1)NC(=O)[C@@H](N)CC(=O)O)C(=O)NCC(=O)N[C@@H](Cc1c[nH]c2ccccc12)C(=O)N[C@@H](CCSC)C(=O)N[C@@H](CC(=O)O)C(=O)N[C@@H](Cc1ccccc1)C(N)=O	-11%	·	·	-14%	·	·
CCCCn1c(NS(=O)(=O)c2ccccc2)c(S(=O)(=O)c2ccc(C)cc2)c2nc3ccccc3nc21	50µM*	-28%	448%	-3%	62%	27µM*
O=C(N/N=C/c1ccc(O)c(O)c1O)/C(=C/c1ccc([N+](=O)[O-])cc1)NC(=O)c1ccccc1	?	-4%	-22%	45µM*	?	9.5µM*
Cc1nccn1CCCN1C(=O)OC2(CCCCC2)C1(C)O (stereo not drawn)	-5%	-10%	7%	11%	1%[57.1 µM]	21µM*
CCCC(=O)NC(=S)Nc1c(C)cc(Br)cc1C	-6%	2%	-8%	·	?	-26%
O=C(Nc1nc(=S)ss1)c1ccc(Cl)cc1Cl	-14%	8%	15%[57.1 µM]	13µM*	20%[57.1 µM]	15µM*
COc1cc(/C=C(\C#N)C(N)=O)ccc1OCc1c(C)no[n+]1[O-]	-18%	-2%	-5%	9%	2%	-2%
CS(=O)(=O)Nc1cccc(-c2ccc3ncnc(N4CCOCC4)c3c2)c1	45µM*	·	·	18%	·	·
O=C(NNS(=O)(=O)c1ccccc1[N+](=O)[O-])c1ccc(F)cc1	-4%	5%	4%	5%	34%	-3%
Cn1nnnc1SCC(=O)N1CCc2ccccc21	12%	23%	4%	-6%	11%	-16%
Cc1[nH]n(-c2ccc([N+](=O)[O-])cc2)c(=O)c1C=NCCc1ccc(S(N)(=O)=O)cc1	16%	2%	-6%[57.1 µM]	-25%	-6%[57.1 µM]	5%
CC(C)c1cc(NC(=O)CCl)on1	7%	5%	0%	-16%	50µM*	-15%
Fc1ccccc1C(NCCc1ccc(Cl)cc1)c1nnc(-c2ccccc2)o1 (stereo not drawn)	-9%	17%	-1%	·	16%	·
C=C1C=CS(=O)(=O)N(C(CC(C)C)C(=O)OC)C1 (stereo not drawn)	-24%	·	-2%	?	11µM*	·
CC(CCc1ccccc1)NC(=O)CNc1cccc([N+](=O)[O-])c1 (stereo not drawn)	-4%	11%	-2%	6%	11%	-11%
O=C1c2cccnc2C(=O)N1CO	6%	5%	10%[57.1 µM]	9%	14%[57.1 µM]	1%
CO/N=C(\N)c1nonc1N	43%	-2%	-6%	20%	-11%	-8%
COc1ccc(C2CC(=O)N3C(=C2C#N)SCC3(O)c2ccccc2)cc1 (stereo not drawn)	15%	8%	-2%	50µM*	11%	-2%
COc1ccc(-c2nnc(C3CCN(C(=O)c4ccccc4F)CC3)o2)cc1	-16%	7%	-10%	·	-7%	·
Cc1ccc(S(=O)(=O)Nn2c(C)ccc2C)cc1	1%	1%	12%[57.1 µM]	56µM*	-24%	-19%
S=c1[nH]nc(Nc2cccc(Cl)c2)s1	-1%	-7%	-3%	40µM*	-13%	-22%
O=c1cc(-c2ccccc2)[nH]c2cc(Cl)ccc12	79µM*!	12%	17%[57.1 µM]	8%	31%[57.1 µM]	-4%
Cc1ccc(/C=C/C(=O)c2ccccc(=O)c2O)cc1C	45µM*	7%	-4%[57.1 µM]	?	?	30µM*
SMILES	VDR inhibitor	mIDH1 inhibitor	TrxR1 substrate	Sfp inh	rTrxR1 inhibitor	PLK1 PBD inh
Cc1ccc(SC2=C(N(C)C)C(=O)c3ccccc3C2=O)cc1	?	23%	-6%	·	7.9µM*	?
CCOC(=O)COc1ccc(/C=C2/C(=O)NN(c3ccc(F)cc3)C2=O)cc1OC	-22%	-5%	-12%	?	?	27µM*
Cc1ccc(C(=O)C[n+]2cccc3cccc(O)c32)cc1	·	·	3%	·	2%	·
O=c1cc(-c2ccccc2)nc2c(-c3ccccc3)c(C(F)(F)F)[nH]n12	-22%	-5%	262%[57.1 µM]	5%	5%[57.1 µM]	17µM*
COc1c(N)c2ccccc2[nH]c1=O	-4%	-1%	20%	13µM*	5%	-3%
CCCCc1cc2c(cn1)C(=O)C(C)(OC(C)=O)C(=O)C2 (stereo not drawn)	·	·	·	15%	·	·
CCOC(=O)C1(C)CCCN1C(=O)c1ccc(OC)cc1 (stereo not drawn)	·	·	·	·	·	2%
COc1cc2nc(N3CCN(c4cc(C)ccc4C)CC3)nc(N)c2cc1OC	-1%	3%	11%	79µM*	15%	1%
CCc1ccccc1NC(=O)Cn1c(=O)n(Cc2ccco2)c(=O)c2ccccc21	-5%	-5%	0%	·	18%	·
N#C/C(=C\c1c(Cl)cccc1Cl)c1nc2ccccc2o1	-28%	8%	11%	-8%	-2%	0.42µM*
Cc1[nH]c2ccccc2c1/C=N/Nc1ccc(F)cc1F	·	·	·	5%	·	·
C/C(=N\Nc1ccc(C(=O)c2c(C)cc3ccccn23)cc1[N+](=O)[O-])c1ccc(O)cc1	-13%	-8%	2%	20µM*	28%	-17%
COc1ccc(-c2nc3scc(CCNS(=O)(=O)c4ccccc4F)n3n2)cc1	9%	5%	0%[57.1 µM]	·	6%[57.1 µM]	·
Cc1[nH][nH]c(=O)c1C(c1ccc(-c2cccc(C(=O)O)c2)o1)c1c(C)[nH][nH]c1=O	?	6%	-10%[57.1 µM]	16µM*	-14%[57.1 µM]	?
Cc1ccc(S(=O)(=O)NNc2ccccc2)cc1	?	7%	10%	32µM*	-19%	28µM*
CCOC(=O)C1=CN(CC2CCCO2)C=C(C(=O)OCC)C1c1ccccc1C(F)(F)F (stereo not drawn)	-2%	3%	101%[57.1 µM]	40µM*	31%[57.1 µM]	-3%
Cc1[nH][nH]c(=O)c1C(c1ccc(-c2ccc(Cl)cc2Cl)o1)c1c(C)[nH][nH]c1=O	·	·	·	50µM*	·	·

Bioassay records as filed in PubChem BioAssay.
